Experimental data as given in PubChem BioAssay AID504329 (Southern Research Specialized Biocontainment Screening …, 2011).
The campaign covered roughly 340,000 compounds. About 1,000 (0.29%) were called active. No stated cut-off is given here; in the data, inconclusive means inhibition above about 27% without an active follow-up result; inactive means below that. Not all results are given here. Potency and affinity values are given separately.

Experiment: NS1A inhibition, H1N1 influenza, cell based functional assay (AID 504329)
Conditions: percent inhibition, at 12.5 µM, hits give high values

SMILES | inhibition
Cc1cc(C(=O)OCC(=O)Nc2ccccc2C)c(C)o1 | -4.72% (inactive)
Cc1c(N=C2C(=O)Nc3ccccc32)c(=O)n(-c2ccccc2)n1C | 11% (inactive)
Cc1c(N=c2scc(-c3ccccc3)n2C)c(=O)n(-c2ccccc2)n1C | -5.38% (inactive)
Cc1ccc(N2C(=O)CN(Cc3ccccc3)C2=S)cc1C | -6.48% (inactive)
O=[N+]([O-])c1cc(/C=N\Nc2ccccn2)ccc1Cl | -4.08% (inactive)
O=C(N/N=C/c1ccc(O)c([N+](=O)[O-])c1)c1ccncc1 | 13.6% (inactive)
COc1ccc(CC(=O)Nc2cc(S(=O)(=O)N3CCOCC3)ccc2N2CCCC2)cc1OC | 2.03% (inactive)
NC(=O)c1ccc(-c2c(-c3ccccc3)sc3ccccc23)cc1 | -3.51% (inactive)
CCOC(=O)N1CCC(NC(=O)CCc2c(C)nc3c(c(C)nn3C(C)(C)C)c2C)CC1 | 0.25% (inactive)
CNC(=S)NNc1nc(-c2ccccc2)c2cc(Cl)ccc2n1 | 8.4% (inactive)
Nc1c(Cl)ncnc1N/N=C/c1cccc(O)c1 | 17.6% (inactive)
COc1ccc(/C=N/Nc2nccnc2Cl)c(OC)c1 | -10.3% (inactive)
Nc1c(Cl)ncnc1N/N=C/c1ccnc2ccccc12 | -0.57% (inactive)
COc1ccccc1/C=N/Nc1nccnc1Cl | 4.08% (inactive)
COc1ccc(/C=N/Nc2ncnc(Cl)c2N)cc1OC | -17% (inactive)
Nc1c(Cl)ncnc1N/N=C/c1ccc(O)cc1 | -15.8% (inactive)

SMILES | inhibition
Cc1cccc(NC(=S)NCc2ccc(F)cc2)c1C | -12.3% (inactive)
CN1CCN(c2ccc(CNC(=O)c3cc4ccccc4o3)cc2)CC1 | -11.5% (inactive)
CCOC(=O)N1CCN(S(=O)(=O)c2ccc(C(=O)Nc3sc4c(c3C(N)=O)CC(C)(C)NC4(C)C)cc2)CC1 | -1.86% (inactive)
O=C1NC(=Nc2ccccc2Br)SC1(CO)CO | -3.43% (inactive)
COc1cccc(CNc2ccc(S(=O)(=O)Nc3nccs3)cc2)c1O | -5.98% (inactive)
CC(=O)NC(CC(=O)O)c1ccccc1 (configuration not stated) | -5.66% (inactive)
O=C(c1cc(-c2ccc(Cl)cc2)nc2ccccc12)N1CCOCC1 | -19.9% (inactive)
COc1ccc(OC)c(C2=NS(=O)(=O)N(C)C(C(=O)NCc3ccco3)=C2)c1 | -7.9% (inactive)
COc1ccc(CN2CCN(c3ccccn3)CC2)cc1OCc1ccccc1 | 7.77% (inactive)
O=C(c1cccc2ccccc12)N1CCN(c2ccc([N+](=O)[O-])c(NCc3ccco3)c2)CC1 | 7.93% (inactive)
CC(=O)Nc1nnc(CCS(=O)(=O)c2ccc(C)cc2)s1 | -6.45% (inactive)
CCc1nnc(NC(=O)c2cnccn2)s1 | -0.42% (inactive)
CCc1nnc(NC(=O)c2cccc(C(=O)Nc3nnc(CC)s3)n2)s1 | -2.25% (inactive)
CCSc1nnc(NC(=O)c2cccnc2Cl)s1 | -1.92% (inactive)
Cc1ccc(S(=O)(=O)CCc2nnc(NC(=O)c3cnccn3)s2)cc1 | -1.91% (inactive)
CCSc1nnc(NC(=O)c2ccccc2)s1 | -12.7% (inactive)
